An excerpt weighted towards active compounds, which were near 3.7% of everything screened.
ELG1 DNA repair – inhibitors of ELG1-dependent DNA repair in HEK293T cells | HEK293T ELG1-luciferase reporter, luminescence, 16 h; DNA damage induced by 5-fluorouridine | Potency, µM (series often up to 46.1 µM), without a hit: at the highest dose activity change, negative = inhibition, actives largely listed as inhibitors | 330,000 compounds, 2.3% hits | AID 504467; note: % is set by controls: 0 for no effect and ±100 for the full control effect; nearly all actives have a fitted effect of over 55% in size
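HEK293T cells expressing luciferase-tagged ELG1 (2,000/well) received 5-Fluorouridine plus compound or DMSO for 16 hr at 37 °C. Luciferase was read by ONE-Glo luminescence after 30 min at room temperature.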
Nrf2 block – inhibitors of Nrf2 signaling | A549 ARE-Fluc reporter, luciferase luminescence, 18-24 h | Potency, µM (titrated, usually from 46 µM), for the others: at the top dose activity change, negative = inhibition, usual class: inhibitors | 360,000 compounds, 2.1% hits | AID 504444; note: % is set by controls: 0 for no effect and ±100 for the full control effect; nearly all actives have a fitted effect of over 60% in size
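A549 ARE_Fluc cells (5000/well, 5% FBS OPTI-MEM) pre-incubated 2 h, then treated with compounds 18-24 h at 37C/5% CO2 in concentration-response. CellTiter-Fluor viability read first; BugLite luciferase luminescence after 15 min at room temperature gives Nrf2 activity.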
Nrf2 activator – activators of Nrf2 (ARE) signaling; AREc32 ARE-luciferase reporter (MCF7-derived line), luminescence, 24 h; Potency, µM (top dose mostly 46.1 µM), inactives show at the highest dose activation, actives largely listed as activators; 410,000 compounds, 0.31% hits; AID 624171; note: % of control where 0% means no effect; nearly all actives have a fitted effect of over 65% in size
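ARE-driven firefly luciferase activity in AREc32 cells measured after a 24 hr compound exposure at 37 deg C, using Steady-Glo reagent and a 30 min room-temperature hold.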
A549 viability – counter-screen for Nrf2 inhibitors: cytotoxicity in A549 cells; 390,000 compounds, 0.16% hits; Potency, µM (doses to about 46 µM), for inactives: at the highest dose activity change, negative = cytotoxicity, most hits filed as inhibitors; A549 ARE-Fluc cells, CellTiter-Fluor viability, 18-24 h; AID 504648; note: % is set by controls: 0 for no effect and ±100 for the full control effect
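A549 ARE-Fluc cells in 5% FBS OPTI-MEM, 5000 cells/well, rested 2 h then exposed to compounds in concentration-response for 18-24 h at 37 °C. Viability by CellTiter-Fluor fluorescence (Ex 405/Em 525) after 30 min; luciferase luminescence (BugLite, 15 min, RT) read afterwards.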
The depositor's hits bear a star; ? = inconclusive; . = no result given; ! = not confirmed by another sample. Calls come from the whole dose curve; as a rule, active = well fitted curve in the direction sought with a large enough effect; inconclusive = small, poorly fitted or top-dose-only effect, or another doubt; inactive = no such curve, though single readings can be large; an effect the other way counts as inactive or inconclusive. Potency is the fitted concentration of half-maximal effect.

SMILES	ELG1 DNA repair	Nrf2 block	Nrf2 activator	A549 viability
CCOC(=O)c1c(C)[nH]c(C)c1C(=O)CSc1nc2ccccc2c(=O)n1-c1ccccc1C	23µM*	?	6%	?
O=C(c1ccc(OC2CCN(CCc3ccccc3)CC2)cc1)N1CCCC(CO)C1 (stereo not given)	17%	19%	-1%	0%
Cc1ccc(C)c(S(=O)(=O)N/N=C/c2ccc(N(C)C)cc2)c1	2%	-4%	0%	-5%
CCC1CCCCN1S(=O)(=O)c1ccc(S(=O)(=O)N(Cc2ccccn2)CC2CCCO2)cc1 (stereo not given)	18µM*	-1%	-1%	12%
O=C(NCCN1CCN(C(=O)c2c(F)cccc2F)CC1)C(=O)Nc1ccc(Cl)cc1	7.3µM*	-29%	0%	-6%
COc1ccccc1N1CCN(CC(O)COc2ccc(S(=O)(=O)N3CCOCC3)cc2)CC1 (stereo not given)	10µM*	?	0%	10%
Cc1cc(C(=O)C(C(c2ccccc2)N2CCOCC2)N2CCOCC2)ccc1Cl (stereo not given)	.	1%	2%	1%
CN(C(=O)COC(=O)/C=C/c1cn(-c2ccccc2)nc1-c1ccc2c(c1)OCCO2)C1CCS(=O)(=O)C1 (stereo not given)	21µM*	-16%	1%	-11%
COc1cc(C(=O)N[C@H](C(=O)NC2CCCc3ccccc32)C(C)C)cc(OC)c1OC (stereo not given in full)	21µM*	5%	4%	6%
CN(C)c1ccc(/C=C/c2cc[n+](C)cc2)cc1	?	4.1µM*	3%	21µM*
CCc1ccc(C(=O)NNC(=O)c2c(CC)noc2C)cc1	5%	1%	0%	1%
CCCCNc1nc(Nc2ccc(C)c(Cl)c2)c2cnn(C)c2n1	18µM*	4%	0%	-2%
O=C1NC(c2cccc(Br)c2)=N/C1=C\c1ccco1	?	?	8.9µM*	-13%
N#Cc1cccc(OC2=NS(=O)(=O)c3ccccc32)c1	.	11%	.	10%
Cn1c(=O)n(C)c2cc([N+](=O)[O-])c(N3CCN(C(=O)c4cccc(F)c4)CC3)cc21	?	9.2µM*	6%	-10%
Cc1cc2c(C)nc(Cc3ccccc3)nc2o1	18µM*	.	-1%	-1%
CC(=O)[C@@]1(O)Cc2c(O)c3c(c(O)c2[C@H](O[C@H]2C[C@H](N)[C@H](O)[C@H](C)O2)C1)C(=O)c1ccccc1C3=O	.	.	-2%	.
COc1ccc(S(=O)(=O)c2cnc3ccccc3n2)cc1	1%	-3%	18µM*	-3%
Cc1c(C(O)CN2CCN(Cc3ccc4c(c3)OCO4)CC2)c2ccccc2n1C (stereo not given)	?	5%	16%	-13%
CCN(c1ccccc1)S(=O)(=O)c1cccc(C(=O)OCC(=O)Nc2ccc(NC(C)=O)cc2)c1	-17%	22%	-1%	-2%
Cc1ccc(CN(C)C(=O)C2CCC(=O)N(CC3CCCCC3)C2)o1 (stereo not given)	6%	10%	7%	-4%
CCOC(=O)c1ccccc1NC(=O)Cc1ccc(S(=O)(=O)N2CCCC2)s1	26µM*	?	7%	2%
COc1ccc(-n2c(SC(C)C(=O)Nc3ccc(NC(C)=O)cc3)nc3ccccc3c2=O)cc1OC (stereo not given)	3%	-20%	6%	-18%
COc1ccccc1NC(=O)C1CCN(S(=O)(=O)c2ccc3c(c2)CC(C)N3C(C)=O)CC1 (stereo not given)	-11%	?	-1%	9%
CCOC(=O)c1ccc2[nH]c(CSc3nnc(-c4cccc(F)c4)n3C)cc(=O)c2c1	.	.	-1%	-15%
SMILES	ELG1 DNA repair	Nrf2 block	Nrf2 activator	A549 viability
COc1ccc(NC(=O)COc2ccc(N(C)S(=O)(=O)c3ccc(C)cc3)cc2)cc1	?	?	4%	-10%
CCc1c2c(nc3ccc4c(c13)OCCO4)-c1nc3ccccc3c(=O)n1C2	.	0.26µM*	.	3%
CCNc1nc(C#N)nc(N2CCOCC2)n1	.	16µM*	.	-7%
CCOc1ccc(NC(=NCc2ccc3c(c2)OCO3)SC2CC(=O)N(c3ccccc3)C2=O)cc1 (stereo not given)	4%	-14%	-1%	-9%
Nc1ncnc2nc(SCc3ccc(Cl)cc3Cl)[nH]c12	?	-23%	0%	-7%
COc1ccc(C(=O)Nc2ccc(Cc3ccncc3)cc2)cc1Br	0%	18µM*	4%	?
O=C(c1ccncc1)N1N=C2CCCCCC2C1(O)C(F)(F)F (stereo not given)	-29%	-9%	-1%	0%
Cc1cccc(NS(=O)(=O)c2ccc(C(=O)N3CCN(c4ccccc4O)CC3)cc2)c1C	21µM*	?	0%	-11%
CCSc1nn(CC(=O)Nc2ccc(C(=O)OC)cc2)c(N)c1S(=O)(=O)c1ccc(C)cc1	.	23µM*	0%	-15%
CC1Cc2cc(S(=O)(=O)N3CCN(c4ccccc4F)CC3)ccc2N1C(=O)C1CC1 (stereo not given)	-8%	15µM*	-1%	-8%
COc1ccc(OC)c(/C=C/C(=O)OCC(=O)N2C(C)CCCC2C)c1 (stereo not given)	21µM*	1%	14%	1%
c1ccc2c(N3CCOCC3)nc(N3CCOCC3)nc2c1	?	-21%	0%	-7%
O=C(Nc1ccc(F)cc1)c1ccc(Br)c(S(=O)(=O)N2CCOCC2)c1	15µM*	15µM*	3%	-17%
N#Cc1c(N)nc(SCc2ccccc2)c(C#N)c1-c1ccco1	?	12µM*	3%	?
Cc1nn(-c2ccccc2)c(Cl)c1/C=N/NC(=O)c1cccnc1	?	23%	13%	3%
Cc1ccc(-n2nnnc2SCC(=O)Nc2ccccc2N2CCCCC2)cc1C	9.2µM*	?	0%	-7%
COCCCNC(=O)C1CCC(CNS(=O)(=O)c2ccc3c(c2)N(C(C)=O)CCO3)CC1 (stereo not given)	20%	14%	0%	12%
Cc1cc2n(n1)C(c1ccc(O)cc1)Nc1ccccc1-2 (stereo not given)	3%	18µM*	1%	.
CCCCN(C(=O)COc1ccc(F)cc1)c1c(N)n(CC(C)C)c(=O)[nH]c1=O	.	.	-3%	.
O=C(N/N=C1\C/C(=N\NC(=O)c2ccncc2)c2ccccc21)c1ccncc1	0%	7.3µM*	?	?
COc1ccc(CNC(=O)c2cc(S(=O)(=O)N3CCCCC3)ccc2Cl)cc1OC	6.5µM*	16µM*	3%	0%
COc1cccc2c1C(CO)N1C(C#N)C3CC(C(=O)O)C(C1C2)N3C (stereo not given)	0.33µM*	?	-4%	-18%
Cc1cccc2cc3c(N)c(C(=O)Nc4ccc(N5CCOCC5)cc4)sc3nc12	?	23µM*	0%	-18%
O=S(=O)(NCCS(=O)(=O)N1CCN(c2cccc(Cl)c2)CC1)c1ccc(F)cc1	.	.	0%	2%
COc1ccc(CCNC(=O)C(=O)NCC2CCCN2S(=O)(=O)c2ccccc2)cc1 (stereo not given)	?	-1%	0%	8%
CCOCCCNC(=O)c1cc(Sc2ccc(C)cc2)nc2ccccc12	?	23µM*	-2%	3%
c1ccc(-c2cn(-c3ccccc3)c3ncnc(N4CCCCC4)c23)cc1	?	-20%	-1%	-9%
O=C1C=CC(n2cc(F)c(=O)[nH]c2=O)O1 (stereo not given)	.	.	25µM*	.

From PubChem
